The first assay has as its target GALNT12. The assay is described as follows: pooled miR-30 sensor sort-seq; sequence = guide strand. The note with it: shRNA.
TGAACTTCTGATTCTCTGGGGC yielded a sensor-assay potency score (higher = more potent) of 0.682. Same read-out and setting: in the case of TTACTCACAGCAAACAGCCCAC it was -0.133.

Consider TTCTTCTCTTTGCACAGCGGGT, for which the sensor-assay potency score (higher = more potent) was -1.37. Sequence TATAGTCAAAGCAGTAGTCTGT registered a sensor-assay potency score (higher = more potent) of 0.11. On the same count and under the same terms, the value for TCGATCACATCAATCACCGGGC was -0.0357. Turning to TTACACTGGAGCTTGTCCCGGA, the sensor-assay potency score (higher = more potent) is 0.473. Same read-out and setting: the value for TTTCTTCTCTTTGCACAGCGGG was -0.991.

On to TTCTTCTAGCAGGATATCCGGG, for which the sensor-assay potency score (higher = more potent) is -0.589. TTCAGCTGCACGAACACTGTTG came in with a sensor-assay potency score (higher = more potent) of -0.106. On to TCTTCTAGCAGGATATCCGGGG, for which the sensor-assay potency score (higher = more potent) was -0.323. Take TATCACTGTAGTCATCTACAAG: the sensor-assay potency score (higher = more potent) was -1.3.

Sequence TAGTCCTTTGTTCTGGAGCATC gave a sensor-assay potency score (higher = more potent) of -1.37.

Another assay concerns the target GALNT14. Described as above. The note with it: shRNA.
As for TTTTGGTCCATTGCTGTCGGTC, the sensor-assay potency score (higher = more potent) is -1.13. On the same count and under the same terms, in the case of TTGGTGTTCTTTATATACGTGT it was -0.309; in that of AACAGCAGCACCGTGATCCAGA, -0.665. In the case of ATTGCTGTCGGTCATCTCCATT, the sensor-assay potency score (higher = more potent) is -1.29. The same measure, in the same setting: in the case of TTGACGACGATTTCCTTGCCGT it was -0.222; in that of TATGATAGGAGTCCTGATGGGC, -0.477; in that of TCTTTTGGAAACAACCTCCATT, -0.288.

The sequence TTGTCGATCACGAAGAGCCCTC registered a sensor-assay potency score (higher = more potent) of -0.543. The sequence TCATCTCTCAATGTAGTCCTGG returned a sensor-assay potency score (higher = more potent) of 0.0167. Same read-out and setting: the value for TTCCAGTCTGTTCTGGTCCAGG was -1.18; that for TTGGAAACAACCTCCATTCTTC was 0.406. The same measure, in the same setting: in the case of TTCTTTTGGAAACAACCTCCAT it was -0.965.

Another assay addresses GALNT7. Described as above. The note with it: shRNA.
The sequence TTCTTTATTACTGAAATCGTCA came in with a sensor-assay potency score (higher = more potent) of -0.232. As to TTATTCTTCTAATAGACTCTAA, the sensor-assay potency score (higher = more potent) is -0.0226. TTAAATTTTAAAAACGTGCAGA had a sensor-assay potency score (higher = more potent) of -0.271. Consider TAACTTTTGATCCATCAGCTCC, for which the sensor-assay potency score (higher = more potent) was -0.72.

In turn, TAATCATAACTTTTGATCCATC showed a sensor-assay potency score (higher = more potent) of -1.43. For the sequence TTGACATCTCTGTCTTCCCTCA, the sensor-assay potency score (higher = more potent) is -0.191. TAGACTCTAAGTCCACTTCTAC: the sensor-assay potency score (higher = more potent) is -0.661.

ATTGACATCTCTGTCTTCCCTC showed a sensor-assay potency score (higher = more potent) of 0.3. In the case of TTCATTGATTCTGAAAAGCTGA, the sensor-assay potency score (higher = more potent) is -0.364. The same measure, in the same setting: the value for TTCGTGCTTGAATTAAACCTTC was -0.485; that for TTTAATTACACTGTGGACTGTT was 0.94.

The target of another assay is GALNT9. The assay is described as above. As to conditions: shRNA.
TTTCTGATCATCCACTTCTGCC gave a sensor-assay potency score (higher = more potent) of -1.06. TTGTTGTAGGGCTTCCTGGTGC displayed a sensor-assay potency score (higher = more potent) of 0.157.

Sequence TTTCTCACCTCTCCGTACGTGA came in with a sensor-assay potency score (higher = more potent) of -0.461.

The values are drawn from the OligoGym collection.
Note: reference of the scale not given here.
